Experimental data reported in PubChem BioAssay AID488890 (Southern Research Specialized Biocontainment Screening …, 2010).
The campaign covered roughly 320,000 compounds. About 1,300 (0.41%) were called active. Not shown: some 3% with an inconclusive outcome. How the calls were made is not given here. Not all results are given here. Potency and affinity values are given separately.

test: growth inhibition of non-replicating M. tuberculosis (AID 488890); conditions: Mycobacterium tuberculosis non-replicating, at 25 µM, stronger effect = higher value;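 further: plate controls were DMSO cells for no effect and high antibiotic wells for full effect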

| Structure (SMILES) | inhibition |
| --- | --- |
| COc1ccc(NC(=O)CN(C)C(=O)c2ccccc2Sc2ncnc3sc(C)c(C)c23)cc1 | 19.2% |
| CC(C)(C)C(=O)CN1C(=O)NC(c2ccccc2)(c2ccccc2)C1=O | 0.55% |
| CCCCCOC(=O)C1=C(C)Nc2ncnn2C1c1cccs1 (stereo not drawn) | 21.8% |
| COc1ccc(CNC(=O)[C@H](C)NC(=O)[C@@H]2Cc3ccccc3CN2)cc1 | 1.37% |
| CC(OC(=O)CCCSc1nc2ccccc2s1)C(=O)NC(N)=O (stereo not drawn) | 68.6% |
| CCNC(=O)NC(=O)C(C)OC(=O)CCCc1nc2ccccc2s1 (stereo not drawn) | 65.1% |
| Cc1c(Cl)cccc1NC(=O)CSc1nncn1-c1cccnc1 | 2.49% |
| O=c1nc(-c2ccccc2)c2ccccc2[nH]1 | -10.3% |
| O=c1cc(-c2ccccc2)[nH]c2ccccc12 | 14.9% |
| CC(C)CN(C(=O)Cn1nnc(-c2ccc(F)cc2)n1)C1CCS(=O)(=O)C1 (stereo not drawn) | 2.71% |
| CCOC(=O)c1cc(-c2cccc([N+](=O)[O-])c2)n[nH]1 | -6.3% |
| CCOC(=O)c1c(-c2cccc([N+](=O)[O-])c2)csc1N | 39.4% |
| COc1cccc(C(=O)Nc2ccc(-n3nncc3C(C)(C)C)cc2)c1 | 9.74% |
| COc1cccc(Oc2nnnn2-c2ccccc2)c1 | 6.02% |
| COc1cccc(-n2nnnc2SCC(=O)NC2CCCC2)c1 | 7.16% |
| C=C(C(=O)Oc1ccccc1C(C)(C)C)c1ccccc1 | 36.4% |
| COC(=O)c1ccc2c(=O)n(CCCCCC(=O)O)c(=O)[nH]c2c1 | -11.8% |

| Structure (SMILES) | inhibition |
| --- | --- |
| CC(NC(=O)COC(=O)c1ccccc1F)C1CC2CCC1C2 (stereo not drawn) | 71% |
| CC(NC(=O)c1cccc(S(=O)(=O)N(C)C)c1)C1CC2CCC1C2 (stereo not drawn) | -2.47% |
| CC(NC(=O)CCC(=O)c1ccc(F)cc1)C1CC2CCC1C2 (stereo not drawn) | 11.8% |
| CC(NC(=O)c1ccc(F)cc1F)C1CC2CCC1C2 (stereo not drawn) | 77.7% |
| O=C(C1CCCN(S(=O)(=O)c2cccc3nsnc23)C1)N1CCN(c2ccccn2)CC1 (stereo not drawn) | 16.4% |
| CCCCN(C(=O)NCCCCCCNC(=O)N(CCCC)C1CCS(=O)(=O)C1)C1CCS(=O)(=O)C1 (stereo not drawn) | -10.6% |
| COc1ccc(CC(=O)OCc2nnc(-c3ccccc3)o2)cc1 | 66.7% |
| COc1cccc(C(Nc2ccccn2)c2oc(CO)cc(=O)c2O)c1 (stereo not drawn) | 8.94% |
| CC(=O)Nc1ccc(/C=N/OCC(=O)Nc2ccc(C)cc2)cc1 | 31.8% |
| CC(C)CNC(=O)c1cccc(NC(=O)COc2cccc([N+](=O)[O-])c2)c1 | 16.2% |
| CNC(=O)CO/N=C/c1ccc(N(C)C)cc1 | 3.3% |
| O=C(COc1ccccc1)Nc1cccc(-c2nnc(-c3ccccc3)o2)c1 | 15.8% |
| CC(=O)Nc1cccc(OCC(=O)Nc2ccc(F)cc2)c1 | -6.82% |
| CC(=O)c1cccc(NC(=O)COc2ccccc2)c1 | 54.2% |
| CCOC(=O)c1cccc(NC(=O)COc2ccc([N+](=O)[O-])cc2)c1 | 73.8% |
| O=C(COc1ccc(CO)cc1)Nc1ccc(F)cc1 | -2.12% |
